Over roughly 33,000 sequences, “E-score (-0.5 to 0.5)” has its median near -0.0034; the highest 2% begin near 0.25. For the sample, the highest values were picked, then their nearest neighbours and some sequences at random.
target: T1, Yap3 (UniProt P38749); assay: PBM E-score (8-mer binding enrichment) (E-score (-0.5 to 0.5)); higher = stronger / more preferred TF binding; settings: protein concentration: 100 nM; construct: GST-full length
T1 sequence: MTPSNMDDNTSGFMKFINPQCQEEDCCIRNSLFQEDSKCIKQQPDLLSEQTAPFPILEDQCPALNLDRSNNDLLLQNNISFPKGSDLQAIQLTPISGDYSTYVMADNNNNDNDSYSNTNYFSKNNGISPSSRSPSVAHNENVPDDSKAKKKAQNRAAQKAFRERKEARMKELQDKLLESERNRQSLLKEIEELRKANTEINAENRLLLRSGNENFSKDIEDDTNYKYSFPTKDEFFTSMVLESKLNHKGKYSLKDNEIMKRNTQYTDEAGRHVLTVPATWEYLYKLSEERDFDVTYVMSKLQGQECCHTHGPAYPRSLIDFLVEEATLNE
Experimental: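 Universal 'all 10-mer' protein binding microarrays (Agilent AMADID 015681) probed with GST-tagged S. cerevisiae TFs (full-length or DBD) made by in vitro transcription/translation (PURExpress), about 100-200 nM. Bound TF was detected with fluorescent anti-GST. Each ungapped 8-mer (which stands for itself and its reverse complement) is scored by the PBM enrichment score (E-score), a modified Wilcoxon-Mann-Whitney statistic from -0.5 to +0.5, computed with the Universal PBM Analysis Suite. Scale: above 0.35 generally sequence-specific binding.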

| Sequence | PBM E-score |
| --- | --- |
| AATAAAGA | 0.156 |
| AACTATAG | 0.0554 |
| CACAACTA | 0.262 |
| ATTTTACC | 0.297 |
| CAAATGAC | 0.0524 |
| ACTACTAC | 0.0925 |
| GACGTAAA | 0.0343 |
| AGTAAGCA | 0.00993 |
| ATGTACAA | 0.0885 |
| GTTATAGA | 0.0873 |
| ATAAAAAG | 0.261 |
| CAAATTAA | 0.155 |
| CGGCAGAA | 0.124 |
| AAAGGTAA | 0.0127 |
| AATTTGAT | 0.0887 |
| ATGAAATA | 0.288 |
| GTAATAAA | 0.266 |
| AGTATGTG | 0.203 |
| ATAATAAT | 0.26 |
| AACGACAT | 0.202 |
| ATTTTTAA | 0.295 |
| CCCCGTCG | -0.309 |
| AAGATAAC | 0.111 |
| TATAGATA | 0.0759 |
| AATAATAA | 0.308 |

| Sequence | PBM E-score |
| --- | --- |
| ATAATCAG | 0.126 |
| CTATTATA | 0.145 |
| TGTTCTAA | 0.256 |
| GTCGACCA | -0.0665 |
| ACTTTGTA | 0.0238 |
| ACAAGAAT | 0.1 |
| ACCTAGGG | -0.0254 |
| CTAATCAG | 0.0826 |
| GGATCAAA | 0.111 |
| ATAAAGAA | 0.26 |
| CATAACCA | 0.0668 |
| ACAGACGC | -0.168 |
| CGAGGCGC | -0.0513 |
| GGTTAGTA | 0.0941 |
| GAACCCTA | -0.054 |
| CATTAGCA | 0.0386 |
| GAATATTC | 0.194 |
| AGGTTCTG | -0.122 |
| AAATTCGG | 0.153 |
| GGACGTCA | -0.0403 |
| ACTATTCG | 0.231 |
| AATTTAAA | 0.171 |
| TAGCGGAA | -0.00131 |
| GAAACTAA | 0.00343 |
| ATCTGCCG | 0.101 |

| Sequence | PBM E-score |
| --- | --- |
| AGTATAAG | 0.193 |
| GGAGCAAA | 0.016 |
| GAGTCATC | -0.00184 |
| AATGCATT | 0.258 |
| TTCTAAAA | 0.0712 |
| ATATCAAC | 0.166 |
| CAACCGCG | 0.323 |
| CAAAACGA | 0.133 |
| ATTAACAA | 0.282 |
| CCAACCGG | -0.193 |
| AATTAATA | 0.353 |
| CATTGTAA | 0.172 |
| AATAATCA | 0.11 |
| TACGGATA | 0.0129 |
| GTAGCGTA | 0.0978 |
| CATATATG | 0.126 |
| ATACAAGG | 0.145 |
| TAATTAGA | 0.291 |
| CGGATGAG | -0.0331 |
| AGATGACG | 0.108 |
| ATTACCAA | 0.271 |
| ATCAATTC | -0.0493 |
| GTAAATTA | 0.223 |
| AATTACTA | 0.325 |
| AGGTTACA | -0.0016 |

| Sequence | PBM E-score |
| --- | --- |
| CGAACAAA | 0.303 |
| GACTAACA | 0.142 |
| ACACGTAT | 0.0936 |
| AAAATCTA | 0.0549 |
| TATAATCA | 0.265 |
| AATAATCG | 0.107 |
| CACGCCAA | -0.0782 |
| AATGAGAT | 0.266 |
| CCCCCTAA | -0.291 |
| ATCTGGAG | -0.165 |
| GACAAGTA | -0.00588 |
| TAAAGATA | 0.254 |
| ATAATTTG | 0.294 |
| TCCTAAAA | -0.115 |
| AGCTTTAA | 0.0942 |
| TGACATAA | 0.3 |
| AAAAATAA | 0.25 |
| AATATTCA | 0.223 |
| ATAAATTC | 0.153 |
| ATCGTGGG | 0.11 |
| GCCCAGCA | -0.301 |
| AAACCTCG | -0.132 |
| AACAATAC | 0.0469 |
| GTACATAA | 0.135 |
| ATTTTAAC | 0.149 |

| Sequence | PBM E-score |
| --- | --- |
| AGTGAAGG | 0.0123 |
| TCACTAAA | 0.121 |
| AAGAAAAA | 0.059 |
| CTACGGAA | 0.068 |
| AAAAACAA | 0.28 |
| AACATAAA | 0.156 |
| ACCGTCGG | -0.163 |
| GCTATTAC | 0.137 |
| CGAGTTGA | 0.0975 |
| ATGGTGGA | -0.062 |
| ACATAACC | 0.0973 |
| ACTATGTG | -0.0195 |
| ATTAAACG | 0.215 |
| ATTACCAC | 0.136 |
| CAAATAAA | 0.197 |
| ATCGAGTC | -0.0569 |
| ATTTAAGG | 0.0621 |
| GGACAGCA | -0.0442 |
| AAATAGAA | 0.0373 |
| AAGTTGCC | -0.0508 |
| GACATAAC | 0.22 |
| GAATAAGA | 0.109 |
| ACTGGACC | -0.196 |
| AAAGATGA | 0.144 |
| AATACGTG | 0.0823 |

| Sequence | PBM E-score |
| --- | --- |
| CCATTGTC | 0.0818 |
| GAACCCGA | -0.121 |
| CCTCAGGC | -0.249 |
| AATAATAT | 0.337 |
| ATCTTTCA | 0.207 |
| GATTTGGA | -0.0207 |
| AATAATGG | 0.329 |
| AATAGCCG | 0.0258 |
| CCTCAGGA | -0.184 |
| ATAAAATA | 0.298 |
| CCGCGAGG | -0.0632 |
| ATACTTCG | -0.0772 |
| TCCATTAA | 0.0027 |
| CTATAAGA | 0.182 |
| AATTACGT | 0.308 |
| GGTAGTCA | -0.176 |
| ACATGTAT | 0.262 |
| ATGGTATC | 0.175 |
| TCTAATAA | 0.167 |
| AATGCGAC | 0.106 |
| GTATAATA | 0.287 |
| ATTCGTAA | 0.292 |
| CATAGAAA | 0.268 |
| GGGGAGAC | -0.304 |
| GAGGGGCC | -0.323 |

| Sequence | PBM E-score |
| --- | --- |
| CCGTGAAG | -0.167 |
| ATTTTATC | 0.235 |
| ATTCTGGA | 0.132 |
| ACTAAGTG | -0.00977 |
| CGAATATA | 0.148 |
| TAGGTCAA | 0.0932 |
| CCACTTAA | -0.071 |
| AAGCTGAG | 0.0158 |
| CAATAACA | 0.0825 |
| ATACATAC | 0.0937 |
| AAGTAAAC | 0.0216 |
| CGATAACA | 0.097 |
| CAACATAG | 0.144 |
| TCAGCGCA | -0.216 |
| CTATGGGC | -0.0642 |
| GAAATAAA | 0.14 |
| GGCAATAA | 0.114 |
| CATAAAGG | 0.00277 |
| AATGGTCC | 0.113 |
| CATCTACG | -0.0208 |
| ACATAATA | 0.353 |
| TATAATAA | 0.287 |

Source: the supplement of paper PMC3334620
